Columns and labels:
Test in all cases: log2 ratio of Biotin-Ahx-Ub-VS probe labelling (fragment/DMSO); higher = less target engagement (more negative = stronger competition), active = hit call of the paper (q ≤ 0.05, log2 ratio ≤ -1)
Conditions in all cases: compound concentration: 200 uM; treatment time: 3 h
USP19 = target: T1, USP19 (UniProt O94966)
T1 sequence (whole entry): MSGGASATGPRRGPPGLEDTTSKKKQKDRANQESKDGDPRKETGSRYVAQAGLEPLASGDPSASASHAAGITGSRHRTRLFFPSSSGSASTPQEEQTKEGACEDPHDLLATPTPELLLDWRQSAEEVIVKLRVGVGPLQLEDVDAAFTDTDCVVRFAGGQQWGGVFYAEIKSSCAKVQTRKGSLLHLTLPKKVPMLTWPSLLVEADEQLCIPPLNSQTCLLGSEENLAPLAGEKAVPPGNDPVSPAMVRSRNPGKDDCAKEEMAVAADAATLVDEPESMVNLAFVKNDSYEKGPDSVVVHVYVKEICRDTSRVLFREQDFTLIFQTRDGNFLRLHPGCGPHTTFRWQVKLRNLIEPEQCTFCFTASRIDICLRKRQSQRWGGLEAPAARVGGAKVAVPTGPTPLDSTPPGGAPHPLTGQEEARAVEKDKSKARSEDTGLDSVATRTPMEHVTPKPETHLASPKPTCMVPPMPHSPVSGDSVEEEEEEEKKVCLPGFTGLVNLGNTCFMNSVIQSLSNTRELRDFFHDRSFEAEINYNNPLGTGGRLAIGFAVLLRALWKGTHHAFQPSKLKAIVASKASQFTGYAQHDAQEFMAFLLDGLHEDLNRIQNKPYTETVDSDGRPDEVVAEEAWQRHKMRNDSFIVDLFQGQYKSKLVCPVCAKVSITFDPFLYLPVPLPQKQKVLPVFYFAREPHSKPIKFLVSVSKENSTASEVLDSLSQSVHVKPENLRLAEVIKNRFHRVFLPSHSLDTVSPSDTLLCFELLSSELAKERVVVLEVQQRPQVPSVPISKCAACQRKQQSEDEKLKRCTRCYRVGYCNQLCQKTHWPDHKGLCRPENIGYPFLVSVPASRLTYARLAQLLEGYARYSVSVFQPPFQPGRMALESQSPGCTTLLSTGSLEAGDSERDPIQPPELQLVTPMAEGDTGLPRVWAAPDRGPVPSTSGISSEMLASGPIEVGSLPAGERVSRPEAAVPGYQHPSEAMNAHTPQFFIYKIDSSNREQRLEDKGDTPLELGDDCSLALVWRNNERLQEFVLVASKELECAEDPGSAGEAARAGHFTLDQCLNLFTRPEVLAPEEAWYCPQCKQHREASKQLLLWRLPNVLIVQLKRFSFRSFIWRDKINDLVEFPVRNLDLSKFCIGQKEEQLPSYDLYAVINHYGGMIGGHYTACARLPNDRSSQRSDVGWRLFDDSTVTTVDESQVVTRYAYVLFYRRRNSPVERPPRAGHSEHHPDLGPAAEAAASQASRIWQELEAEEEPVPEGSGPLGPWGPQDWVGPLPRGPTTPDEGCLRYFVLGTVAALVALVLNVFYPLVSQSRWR
How it was run: (§1)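 HEK293T lysate in Tris/CHAPS/IGEPAL buffer with protease inhibitors (495 µg per sample) was given fragment at 200 µM or vehicle for 3 h, in triplicate. It then received Biotin-Ahx-Ub-VS at 0.5 µM final for 1 h. Labelled DUBs were NeutrAvidin-enriched, digested with LysC and trypsin, and run by diaPASEF LC-MS/MS. Values are average log2 fragment/vehicle ratios by unpaired t-test on global-median-normalised Spectronaut quantities of proteins with ≥2 unique peptides.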

USP22 = target: T2, USP22 (UniProt Q9UPT9)
T2 sequence (whole entry): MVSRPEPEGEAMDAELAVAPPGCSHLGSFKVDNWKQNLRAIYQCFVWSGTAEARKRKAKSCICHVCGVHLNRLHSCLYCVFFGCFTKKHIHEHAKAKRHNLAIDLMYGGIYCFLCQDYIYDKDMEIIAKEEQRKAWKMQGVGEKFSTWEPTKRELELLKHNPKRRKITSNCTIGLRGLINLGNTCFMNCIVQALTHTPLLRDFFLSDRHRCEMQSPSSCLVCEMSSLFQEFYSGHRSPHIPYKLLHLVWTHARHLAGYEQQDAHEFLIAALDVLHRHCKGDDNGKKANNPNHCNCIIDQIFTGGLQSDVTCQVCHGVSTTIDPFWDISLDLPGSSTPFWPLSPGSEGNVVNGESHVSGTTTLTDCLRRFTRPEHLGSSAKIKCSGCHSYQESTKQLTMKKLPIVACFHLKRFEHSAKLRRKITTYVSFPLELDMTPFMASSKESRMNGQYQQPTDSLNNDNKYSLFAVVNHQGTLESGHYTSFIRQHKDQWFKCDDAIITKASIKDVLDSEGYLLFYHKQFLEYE
How it was run: as §1

USP24 = USP24 (UniProt Q9UPU5)
Chain of USP24 (Q9UPU5 whole entry): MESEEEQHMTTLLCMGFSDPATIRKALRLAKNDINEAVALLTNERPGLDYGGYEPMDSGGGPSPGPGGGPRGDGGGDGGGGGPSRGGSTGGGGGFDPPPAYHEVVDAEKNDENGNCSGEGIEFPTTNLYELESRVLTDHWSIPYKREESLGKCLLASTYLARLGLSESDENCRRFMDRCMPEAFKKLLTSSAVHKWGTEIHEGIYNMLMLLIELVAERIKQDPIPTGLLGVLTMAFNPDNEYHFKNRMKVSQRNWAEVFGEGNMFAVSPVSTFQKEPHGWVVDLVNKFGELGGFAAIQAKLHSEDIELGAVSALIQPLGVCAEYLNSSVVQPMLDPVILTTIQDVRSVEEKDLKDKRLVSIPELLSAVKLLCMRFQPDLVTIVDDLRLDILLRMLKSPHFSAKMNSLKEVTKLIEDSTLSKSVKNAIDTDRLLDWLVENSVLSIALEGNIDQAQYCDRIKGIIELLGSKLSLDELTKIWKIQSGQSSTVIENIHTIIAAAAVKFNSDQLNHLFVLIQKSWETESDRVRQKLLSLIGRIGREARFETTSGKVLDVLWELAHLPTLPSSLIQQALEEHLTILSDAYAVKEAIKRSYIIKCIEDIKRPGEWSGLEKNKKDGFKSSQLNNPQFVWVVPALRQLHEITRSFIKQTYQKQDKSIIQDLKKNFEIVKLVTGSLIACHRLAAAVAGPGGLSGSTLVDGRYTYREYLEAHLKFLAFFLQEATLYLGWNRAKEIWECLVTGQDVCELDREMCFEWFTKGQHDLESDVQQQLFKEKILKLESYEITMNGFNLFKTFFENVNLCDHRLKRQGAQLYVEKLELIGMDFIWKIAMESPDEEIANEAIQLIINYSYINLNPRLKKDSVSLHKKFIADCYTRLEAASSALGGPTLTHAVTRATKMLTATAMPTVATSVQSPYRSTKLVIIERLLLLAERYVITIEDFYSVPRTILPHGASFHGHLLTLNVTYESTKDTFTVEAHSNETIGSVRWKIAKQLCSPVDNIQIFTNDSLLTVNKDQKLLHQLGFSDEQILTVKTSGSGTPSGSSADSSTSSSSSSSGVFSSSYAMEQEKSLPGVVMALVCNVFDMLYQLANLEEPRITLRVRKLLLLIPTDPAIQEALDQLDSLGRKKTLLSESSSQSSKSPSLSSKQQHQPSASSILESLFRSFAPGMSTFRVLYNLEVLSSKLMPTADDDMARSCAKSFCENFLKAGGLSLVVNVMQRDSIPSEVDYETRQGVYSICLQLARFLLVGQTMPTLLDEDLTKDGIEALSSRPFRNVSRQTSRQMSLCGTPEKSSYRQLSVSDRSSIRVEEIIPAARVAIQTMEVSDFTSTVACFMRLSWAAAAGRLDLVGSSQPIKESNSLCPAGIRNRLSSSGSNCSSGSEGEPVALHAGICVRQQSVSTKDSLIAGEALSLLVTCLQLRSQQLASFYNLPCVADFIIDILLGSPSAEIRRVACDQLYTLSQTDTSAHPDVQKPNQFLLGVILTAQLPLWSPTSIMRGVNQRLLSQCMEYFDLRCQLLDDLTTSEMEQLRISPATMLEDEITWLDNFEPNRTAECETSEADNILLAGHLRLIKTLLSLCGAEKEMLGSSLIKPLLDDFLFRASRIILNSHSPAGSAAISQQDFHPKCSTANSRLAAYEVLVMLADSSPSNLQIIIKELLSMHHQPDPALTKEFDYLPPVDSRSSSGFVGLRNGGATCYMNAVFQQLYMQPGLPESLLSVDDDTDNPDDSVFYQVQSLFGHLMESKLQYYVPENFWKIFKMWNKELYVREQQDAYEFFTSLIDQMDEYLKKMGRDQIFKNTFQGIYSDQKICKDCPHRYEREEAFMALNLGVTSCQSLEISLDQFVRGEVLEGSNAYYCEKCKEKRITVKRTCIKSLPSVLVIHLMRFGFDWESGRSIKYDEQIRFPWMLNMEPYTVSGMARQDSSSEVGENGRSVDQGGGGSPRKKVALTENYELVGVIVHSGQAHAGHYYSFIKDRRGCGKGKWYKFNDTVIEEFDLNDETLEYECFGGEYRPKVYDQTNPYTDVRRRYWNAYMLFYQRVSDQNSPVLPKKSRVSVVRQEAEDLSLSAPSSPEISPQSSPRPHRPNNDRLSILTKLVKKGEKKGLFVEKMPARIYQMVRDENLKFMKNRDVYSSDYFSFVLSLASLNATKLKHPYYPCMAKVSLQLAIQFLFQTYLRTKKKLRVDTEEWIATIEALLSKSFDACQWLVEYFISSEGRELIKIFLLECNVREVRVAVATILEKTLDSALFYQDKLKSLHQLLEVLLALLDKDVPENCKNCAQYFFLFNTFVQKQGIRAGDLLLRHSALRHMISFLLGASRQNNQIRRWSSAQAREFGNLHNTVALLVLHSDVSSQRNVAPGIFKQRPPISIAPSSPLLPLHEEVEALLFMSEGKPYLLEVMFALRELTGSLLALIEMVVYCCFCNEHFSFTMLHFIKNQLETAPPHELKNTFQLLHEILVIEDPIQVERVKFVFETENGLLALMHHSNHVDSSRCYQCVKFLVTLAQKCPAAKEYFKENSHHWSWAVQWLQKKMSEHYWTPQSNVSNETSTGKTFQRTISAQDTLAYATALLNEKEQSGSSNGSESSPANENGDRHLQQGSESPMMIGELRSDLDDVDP
How it was run: as §1

USP25 = target: T3, USP25 (UniProt Q9UHP3)
T3 sequence (whole entry): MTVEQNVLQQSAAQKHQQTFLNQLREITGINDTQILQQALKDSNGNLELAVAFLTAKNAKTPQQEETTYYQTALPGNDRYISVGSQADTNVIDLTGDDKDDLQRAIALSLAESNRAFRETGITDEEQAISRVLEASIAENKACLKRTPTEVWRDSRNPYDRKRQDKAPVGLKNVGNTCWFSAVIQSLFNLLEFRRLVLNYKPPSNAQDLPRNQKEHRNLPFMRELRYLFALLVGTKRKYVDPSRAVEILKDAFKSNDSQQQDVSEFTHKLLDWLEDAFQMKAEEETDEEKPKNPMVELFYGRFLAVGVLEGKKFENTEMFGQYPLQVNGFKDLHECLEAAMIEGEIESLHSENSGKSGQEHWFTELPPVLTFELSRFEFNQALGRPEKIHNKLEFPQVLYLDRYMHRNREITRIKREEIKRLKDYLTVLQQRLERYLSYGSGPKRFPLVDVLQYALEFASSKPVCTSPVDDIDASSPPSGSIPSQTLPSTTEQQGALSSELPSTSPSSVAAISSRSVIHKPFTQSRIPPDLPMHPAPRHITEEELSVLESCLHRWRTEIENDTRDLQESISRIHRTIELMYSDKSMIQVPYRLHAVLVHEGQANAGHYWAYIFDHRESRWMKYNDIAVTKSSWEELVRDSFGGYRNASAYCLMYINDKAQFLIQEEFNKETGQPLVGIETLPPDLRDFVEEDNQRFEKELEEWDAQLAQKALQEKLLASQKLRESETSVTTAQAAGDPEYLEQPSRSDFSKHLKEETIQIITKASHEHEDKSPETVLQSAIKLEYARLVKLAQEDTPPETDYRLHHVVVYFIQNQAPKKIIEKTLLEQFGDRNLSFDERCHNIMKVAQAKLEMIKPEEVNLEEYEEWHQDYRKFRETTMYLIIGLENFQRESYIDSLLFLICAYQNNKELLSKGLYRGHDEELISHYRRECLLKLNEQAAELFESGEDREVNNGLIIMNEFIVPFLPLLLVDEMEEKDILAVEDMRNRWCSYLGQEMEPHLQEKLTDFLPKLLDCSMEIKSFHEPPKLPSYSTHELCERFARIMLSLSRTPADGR
How it was run: as §1

USP28 = target: T4, USP28 (UniProt Q96RU2)
T4 sequence (whole entry): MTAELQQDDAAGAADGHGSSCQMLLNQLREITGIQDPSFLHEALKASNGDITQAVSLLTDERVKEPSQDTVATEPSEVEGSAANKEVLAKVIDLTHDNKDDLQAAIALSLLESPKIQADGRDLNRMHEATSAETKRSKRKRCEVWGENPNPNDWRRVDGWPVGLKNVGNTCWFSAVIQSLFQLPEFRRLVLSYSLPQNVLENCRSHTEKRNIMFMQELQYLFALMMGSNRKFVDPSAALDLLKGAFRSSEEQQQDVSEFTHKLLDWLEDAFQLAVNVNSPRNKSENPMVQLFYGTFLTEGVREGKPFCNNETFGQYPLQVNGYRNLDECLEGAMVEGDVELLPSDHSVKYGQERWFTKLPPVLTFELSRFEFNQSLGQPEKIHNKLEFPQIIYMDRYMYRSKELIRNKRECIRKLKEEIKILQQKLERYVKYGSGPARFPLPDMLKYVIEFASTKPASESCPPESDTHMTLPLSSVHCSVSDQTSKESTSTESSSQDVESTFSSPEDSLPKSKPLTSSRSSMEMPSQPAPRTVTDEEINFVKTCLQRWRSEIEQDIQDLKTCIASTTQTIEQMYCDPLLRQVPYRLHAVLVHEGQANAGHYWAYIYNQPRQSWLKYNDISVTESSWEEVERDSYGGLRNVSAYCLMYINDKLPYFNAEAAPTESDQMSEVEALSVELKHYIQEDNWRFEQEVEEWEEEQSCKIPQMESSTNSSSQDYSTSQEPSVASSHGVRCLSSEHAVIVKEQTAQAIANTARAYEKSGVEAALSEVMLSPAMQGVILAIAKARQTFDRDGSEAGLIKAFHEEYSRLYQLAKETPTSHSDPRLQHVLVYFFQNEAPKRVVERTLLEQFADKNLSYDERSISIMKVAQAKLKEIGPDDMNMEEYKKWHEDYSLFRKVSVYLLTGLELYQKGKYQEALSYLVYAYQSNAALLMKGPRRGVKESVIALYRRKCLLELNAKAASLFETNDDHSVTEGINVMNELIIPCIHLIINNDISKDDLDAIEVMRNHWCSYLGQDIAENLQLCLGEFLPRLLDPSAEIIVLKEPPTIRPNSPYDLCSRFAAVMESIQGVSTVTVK
How it was run: as §1

Measured: log2 ratio of Biotin-Ahx-Ub-VS probe labelling

O=C(CCl)N1CCN(C(=O)Nc2ccccc2)CC1
inactive: USP19 -0.276 | USP22 0.14 | USP24 0.00221 | USP25 -0.151 | USP28 -0.246
